Assay results reported in the supplement of paper PMC9433436.
± gives the standard deviation of the averaged measurements. The full ranking holds about 4,100 sequences; the median of “relative kcat/Km (krel) vs genomic leader AAAGAU” is about 1.7, and the highest 2% start at about 6.5. This excerpt belongs to a sample that is enriched for the highest values.

Target: T1, E. coli RNase P holoenzyme (M1 P RNA + rnpA protein) (UniProt P0A7Y8)
T1 sequence: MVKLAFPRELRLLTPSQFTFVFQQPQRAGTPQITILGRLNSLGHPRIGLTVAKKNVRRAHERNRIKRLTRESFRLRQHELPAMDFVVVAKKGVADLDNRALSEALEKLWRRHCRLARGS
Test: relative kcat/Km (krel) vs genomic leader AAAGAU (relative (reference leader = 1)); higher = faster RNase P cleavage
Protocol: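 HTS-Kin: a pool of ptRNA-Met (21C construct) with all 4096 combinations of 5' leader nucleotides N(-6) to N(-1) was processed in vitro by E. coli RNase P (P RNA + rnpA/C5 protein) under multiple-turnover conditions at 37 C, pH 8, 17.5 mM MgCl2. Residual substrate was Illumina-sequenced at several fractions reacted, and relative kcat/Km (krel) was computed by internal competition kinetics, calibrated to the genomic leader (AAAGAU = 1). The listed hexamer is the varied N(-6)..N(-1) leader (DNA letters), and it sits between a fixed 5' stem-loop flank (GCAUGCACGAAAGUGCGUGCUAUGAA) and the mature tRNA-Met starting GGCUACGUAGCUCAGUUGG. Two technical replicates are averaged.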

[1] = fraction of substrate reacted: ~9-10% (9.79% repeat 1, 9.1% repeat 2)
[2] = fraction of substrate reacted: ~13-16% (15.68% repeat 1, 13.17% repeat 2)
[3] = fraction of substrate reacted: ~26-29% (28.66% repeat 1, 26.4% repeat 2)

Row | Sequence | relative kcat/Km [1] | relative kcat/Km [2] | relative kcat/Km [3]
1 | AGTCTT | 3.48 ± 0.67 | 3.72 ± 0.46 | 5 ± 2.2
2 | TTCTAG | 4.08 ± 2.6 | 4.58 ± 0.56 | 7.01 ± 3.1
3 | GGCGCA | 1.73 ± 0.44 | 2 ± 1.2 | 3.02 ± 1.3
4 | TTGCGG | 0.933 ± 0.76 | 0.256 ± 0.11 | 1.14 ± 0.22
5 | TGCTTT | 2.25 ± 0.41 | 2.232 ± 0.0079 | 3.45 ± 1.3
6 | TTTAGA | 2.52 ± 0.65 | 3.74 ± 0.44 | 5.73 ± 2.2
7 | GCGCAT | 1.99 ± 0.76 | 2.09 ± 1.1 | 3.07 ± 1.8
8 | CGACGT | – | 2.25 ± 1.1 | 2.36 ± 1.5
9 | TTCCGA | 4.31 ± 1.2 | 6.28 ± 2 | 9.5 ± 4.6
10 | TTCAGG | 1.31 ± 0.71 | 1.12 ± 0.87 | 2.76 ± 0.9
11 | TTCCCA | 2.74 ± 1.8 | 4.27 ± 0.3 | 4.97 ± 1.5
12 | ACCTCA | 3.35 ± 1.8 | 3.24 ± 0.27 | 4 ± 1.2
13 | TCCTCA | 3.22 ± 0.45 | 4.2 ± 0.86 | 6.64 ± 2.4
14 | TTCCTC | 4.47 ± 1.9 | 5.25 ± 0.81 | 6.88 ± 2.5
15 | TCAAAA | 2.12 ± 1.1 | 1.64 ± 0.34 | 2.89 ± 1.2
16 | AAGCAT | 2.34 ± 0.52 | 2.87 ± 1 | 3.28 ± 1.9
17 | TTATAT | 4.62 ± 2 | 5.95 ± 0.72 | 8.54 ± 4
18 | CTCCTC | 3 ± 1.3 | 3.49 ± 0.19 | 4.95 ± 1.7
19 | GTCAGT | – | – | 2.53 ± 2.2
20 | AACGCA | 2.99 ± 1.6 | 3.18 ± 0.58 | 4.32 ± 1.4
21 | GTCCTT | 3.67 ± 1 | 4.82 ± 0.56 | 7.02 ± 2.8
22 | TATAAT | 3.05 ± 0.91 | 3.72 ± 0.38 | 5.41 ± 2.8
23 | AAGGGT | – | – | 0.872 ± 0.84
24 | CTCGCC | 4.36 ± 1.6 | 5.23 ± 1.7 | 7.26 ± 2.8
25 | AGCAAT | 2.43 ± 0.54 | 2.33 ± 0.049 | 3.3 ± 1.1

Row | Sequence | relative kcat/Km [1] | relative kcat/Km [2] | relative kcat/Km [3]
26 | GCAATT | – | 0.851 ± 0.064 | 1.21 ± 0.26
27 | TCGTCC | 3.8 ± 0.41 | 5.03 ± 1.6 | 6.93 ± 3.5
28 | GGTTAA | 0.853 ± 0.094 | 1.16 ± 0.33 | 1.35 ± 0.6
29 | GCAATG | – | – | 1.35 ± 0.34
30 | ATTTGC | 3.17 ± 0.9 | 3.69 ± 0.87 | 5.35 ± 1.6
31 | TGACAC | 3.63 ± 1.5 | 4.21 ± 0.43 | 5.94 ± 2.2
32 | TGGTAG | – | – | 0.538 ± 0.38
33 | TACATC | 3.03 ± 0.57 | 4.44 ± 0.76 | 6.8 ± 2.7
34 | ATCGCC | 4.35 ± 0.56 | 5.34 ± 2 | 7.69 ± 3
35 | TACCAA | 3.31 ± 1.5 | 4.01 ± 0.25 | 6.07 ± 1.9
36 | GTCCTA | 3.11 ± 1.4 | 3.47 ± 0.34 | 4.9 ± 1.2
37 | CTATAA | 3.33 ± 1.3 | 3.72 ± 0.51 | 4.92 ± 1.3
38 | AGCACC | 2.38 ± 0.45 | 2.12 ± 1.5 | 3.05 ± 1.8
39 | ATCGTA | 3.1 ± 0.36 | 3.67 ± 0.92 | 5.45 ± 2.6
40 | TTCCAG | 2.51 ± 1.5 | 3.27 ± 0.64 | 5.49 ± 1.9
41 | AATGCC | 2.38 ± 1.7 | 1.43 ± 0.1 | 1.48 ± 0.22
42 | CCGTGC | 1.254 ± 0.0079 | 0.908 ± 0.54 | 1.84 ± 0.71
43 | ATGTCT | 1.82 ± 0.38 | 2.3 ± 0.33 | 2.43 ± 1
44 | GCATAA | 1.89 ± 0.96 | 2 ± 0.52 | 3.04 ± 1.1
45 | CTTCAT | 4.07 ± 1.5 | 4.78 ± 0.63 | 6.67 ± 2.6
46 | TAATAT | 3.78 ± 1.4 | 5.05 ± 0.28 | 7.45 ± 3.4
47 | GGATAA | 1.77 ± 0.4 | 2.37 ± 0.4 | 2.82 ± 1.2
48 | TAATTA | 2.15 ± 1.5 | 2.05 ± 0.57 | 2.99 ± 1.1
49 | AGCCGC | 3.07 ± 1.3 | 2.5 ± 0.098 | 4.02 ± 1.1
50 | TTAGAT | 1.88 ± 0.57 | 2.14 ± 0.17 | 2.8 ± 1.2

Row | Sequence | relative kcat/Km [1] | relative kcat/Km [2] | relative kcat/Km [3]
51 | CGCGCA | 1.86 ± 0.068 | 2.64 ± 0.045 | 3.31 ± 0.91
52 | TGTTGA | 2.15 ± 0.44 | 3.32 ± 1.3 | 5.59 ± 2.1
53 | ATGAGA | 0.619 ± 0.34 | 0.964 ± 0.71 | 2.28 ± 0.37
54 | ACGTTG | – | – | 1.56 ± 0.44
55 | ATCGGA | 0.168 ± 0.15 | 0.728 ± 0.66 | 1.28 ± 1.1
56 | ATCCGT | – | – | 2.3 ± 2.1
57 | AATTTT | 2.36 ± 0.95 | 2.45 ± 0.43 | 3.35 ± 1
58 | GTGAAC | 1.89 ± 0.25 | 2.27 ± 0.31 | 2.83 ± 0.88
59 | TATTAT | 4.02 ± 1.1 | 5.95 ± 1.7 | 9.03 ± 4.1
60 | GACCTC | 2.41 ± 0.81 | 2.49 ± 0.041 | 3.63 ± 0.74
61 | TTCACT | 4.07 ± 1.2 | 5.27 ± 1.4 | 7.57 ± 3.1
62 | GAGAGT | 0.122 ± 0.072 | 1.48 ± 0.097 | –
63 | CAGGGA | – | 0.949 ± 0.58 | 1.06 ± 1
64 | ACTCAC | 2.6 ± 1.1 | 2.87 ± 0.13 | 4.43 ± 1.7
65 | TGTCAG | – | 1.4 ± 0.17 | 3.3 ± 0.62
66 | TCCTGT | – | – | 2.18 ± 1.6
67 | GGCTAT | 2.25 ± 0.98 | 1.99 ± 0.48 | 2.88 ± 0.85
68 | GTACGC | 2 ± 0.098 | 2.7 ± 0.46 | 3.72 ± 1.3
69 | GGGCAT | 1.03 ± 0.31 | 1.51 ± 0.12 | 2.18 ± 0.97
70 | CTTAGC | 2.96 ± 1.3 | 3.29 ± 1.3 | 3.62 ± 0.95
71 | GCCTTC | 3 ± 0.21 | 4.03 ± 2.2 | 5.81 ± 3.1
72 | TGTATG | – | – | 1.93 ± 0.25
73 | CACCTG | – | – | 0.873 ± 0.43
74 | ACGCTA | 1.05 ± 0.29 | 0.572 ± 0.17 | 1.74 ± 0.51
75 | TTATCT | 2.77 ± 0.45 | 3.58 ± 0.95 | 5.02 ± 2.2

Row | Sequence | relative kcat/Km [1] | relative kcat/Km [2] | relative kcat/Km [3]
76 | GCCATC | 2.88 ± 0.72 | 3.43 ± 1.3 | 4.62 ± 1.3
77 | GACAAA | 4.01 ± 1.6 | 4.49 ± 0.5 | 6.91 ± 2.5
78 | TGTGAA | 2.72 ± 0.39 | 2.92 ± 0.98 | 3.58 ± 1.9
79 | ATCCTC | 3.86 ± 1.3 | 4.11 ± 1.6 | 4.92 ± 2
80 | AACGAA | 2.84 ± 0.7 | 3.68 ± 0.69 | 5.36 ± 1.9
81 | AGCAGC | 2.23 ± 0.55 | 2.28 ± 0.13 | 3.24 ± 0.54
82 | TTCAAG | 2.98 ± 2.4 | 3.38 ± 0.47 | 5.77 ± 2
83 | GGCCAC | 0.682 ± 0.091 | 1.39 ± 0.35 | 2.65 ± 0.59
84 | CGTCAC | 4.5 ± 2.1 | 5.37 ± 0.7 | 6.77 ± 2
85 | CTTTAC | 4.38 ± 1.7 | 4.59 ± 1.3 | 6.2 ± 1.9
86 | TGCAGA | 1.65 ± 0.82 | 2.24 ± 0.094 | 2.7 ± 0.68
87 | AGTCGG | – | 0.482 ± 0.36 | 1.03 ± 0.14
88 | CTCTGA | 4.13 ± 2 | 4.61 ± 0.58 | 6.63 ± 1.7
89 | TCCGAC | 3.47 ± 0.1 | 4.91 ± 1.2 | 7.68 ± 3
90 | CTCAAC | 3.75 ± 0.14 | 5.06 ± 1.2 | 7.63 ± 3.4
91 | GACGCG | – | 0.59 ± 0.14 | 2.38 ± 0.093
92 | ATTCAT | 2.95 ± 1.6 | 3.71 ± 0.32 | 5.56 ± 2.2
93 | CGATAC | 3.25 ± 1.4 | 4.04 ± 1 | 5.79 ± 2.4
94 | ACAGTT | 1.6 ± 1.2 | 1.27 ± 0.62 | 1.3 ± 0.82
95 | TATCAC | 4.08 ± 2.5 | 4.88 ± 0.12 | 7.11 ± 2.8
96 | AATTAA | 2.86 ± 2 | 3.37 ± 0.39 | 4.73 ± 1.6
97 | CACAAC | 3.95 ± 1.3 | 4.05 ± 0.63 | 6.36 ± 2.1
98 | CTCTAT | 4.59 ± 0.51 | 6.38 ± 1.7 | 9.17 ± 4
99 | CTCATG | – | 1.28 ± 0.22 | 3.1 ± 0.052
